Lassa entry inh – Lassa virus entry inhibition. 1.2% of 300,000 active. Potency, µM (highest dose often 37.9 µM), without a hit: top-dose activity change, negative = inhibition, hits mostly inhibitors. Lassa virus pseudotype entry inhibition, cell reporter; calls by dose curve; tested in HEK293 cells; further: nearly all actives have a fitted effect of over 50% in size
VACV Venus inh – vaccinia inhibition (Venus reporter); Vaccinia virus Venus reporter expression, fluorescence; AID 720580; Potency, µM (doses to about 36.5 µM), without a hit: top-dose activity change, negative = inhibition, hits mostly inhibitors; 0.46% of 330,000 active; calls by dose curve; tested in A549 cells; further: nearly all actives have a fitted effect of over 30% in size
Vaccinia mCherry – vaccinia inhibition (mCherry reporter). Vaccinia virus mCherry reporter infection, fluorescence. Potency, µM (series often up to 36.5 µM), inactives show top-dose activity change, negative = inhibition, actives largely listed as inhibitors. 0.63% of 310,000 active; calls by dose curve; tested in A549 cells; further: nearly all actives have a fitted effect of over 35% in size
Marburg entry inh – blocks Marburg virus binding to or entry into cells; Marburg virus pseudotyped entry inhibition, cell reporter; Potency, µM (highest dose often 37.8 µM), for inactives: top-dose activity change, negative = inhibition, hits mostly inhibitors; 1.8% of 300,000 active; AID 540276; calls by dose curve; tested in HEK293 cells
HCV inhibitor – blocks hepatitis C virus; 3.4% of 340,000 active; AID 651820; Potency, µM (top dose mostly 41.8 µM), for inactives: at the highest dose activity change, negative = inhibition, hits mostly inhibitors; Huh7.5.1 HCVcc-Cre infection, luciferase reporter, 44 h; active means well fitted inhibition curve with a large enough effect; inconclusive means small, poorly fitted or top-dose-only effect, or another doubt; inactive means no such curve, though single readings can be large or run the other way
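1,000 cells/well; 4 h culture; + compound; + HCVcc-Cre (~0.5 moi); 44 h; luciferase substrate, RT 15 min; read 15 sec.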
An asterisk follows results filed as active; i = inactive; ? = inconclusive; · = no result shown; [ ] = another dose, or the depositor's remark. Most compounds without a hit are left out; they make up all but 4.6% or so of the library. On the % scale 0 is the no-effect control and ±100 the full control effect; potency means the concentration at half of the fitted maximal effect.

SMILES	Lassa entry inh	VACV Venus inh	Vaccinia mCherry	Marburg entry inh	HCV inhibitor
CC(=O)OC1CCC2(C)C3CCC4(C)C(OC(C)=O)CCC4C3C(C)C2(O)C1 (configuration not stated)	5%[46.1 µM]	-4%	i	7%[46.1 µM]	9%
Cc1ccc(C)c(N2CCN(C(=O)c3cc(C)nc4c3c(C)nn4-c3ccccc3)CC2)c1	-18%[46.1 µM]	-23%	?	·	·
CCOC(=O)C1=C(NC(=S)NC(=O)c2ccccc2)c2ccccc2CC1(C)CC (configuration not stated)	2.1µM*	-3%	-17%	5.8µM*	?
COc1ccc(CCN(C)Cc2ccc(C(=O)Nc3ccccc3)cc2)cc1OC	?	-27%	i	?	10µM*
Cc1ccccc1C(=O)N1[C@@H](C(C)C)COc2cc(Br)ccc2S1(=O)=O	·	-10%	-15%	10µM*	-10%
N#Cc1c(F)cccc1NCc1cccnc1	?	-12%	-21%	10%	?
C#CCn1c(S(=O)(=O)Cc2ccccc2Cl)nc(-c2ccccc2)c1-c1ccccc1	·	·	·	-7%	5%
Cc1cccc(OCc2nnc(SCC(=O)N3CCCC3)o2)c1	-17%[46.1 µM]	-18%	-15%	-21%[46.1 µM]	-1%
COc1cc(OC)cc(-c2cc3nc(C)c(CCC(=O)NCCc4cccc(C)c4)c(C)n3n2)c1	7%[46.1 µM]	-8%	-16%	-7%[46.1 µM]	·
COc1ccc(-c2csc(NC(C)c3nc4cc(C(F)(F)F)ccc4n3CCOCCO)n2)cc1 (configuration not stated)	·	?	?	·	8.9µM*
Clc1ccc2c(c1)CNc1c(ncnc1N1CCOCC1)O2	-14%	10µM*	·	-1%	?
CC(Oc1ccc(F)cc1)C(=O)NCC1(N(C)C)CCCCC1 (configuration not stated)	2%[46.1 µM]	-5%	-10%	-1%[46.1 µM]	·
CN(C)CCCN1C(=O)c2cccc3c([N+](=O)[O-])ccc(c23)C1=O	?	137%	i	1.8µM*	?
O=C(CNCc1ccccc1Cl)Nc1ccccc1N1CCCCC1	20%[46.1 µM]	5%	i	?	?
CNc1ncnc2c1ncn2[C@H]1C[C@H](OP(=O)(O)O)[C@@H](COP(=O)(O)O)O1	3%	·	·	?	·
N=c1n(Cc2ccccc2)c2ccccc2n1CC(O)COc1ccc(Cl)cc1Cl (configuration not stated)	?	?	?	?	11µM*
CCc1ccc(CNC(=O)C2CCCN(S(=O)(=O)c3ccc4c(ccn4C)c3)C2)cc1 (configuration not stated)	?	-21%	?	·	·
Cc1noc(C)c1CSCC(=O)Nc1cc(Cl)ccc1N1CCCCC1	?	-19%	-3%	?	10µM*
CC(C)[C@@H]1Cc2[nH]c(=S)[nH]c(=O)c2[C@H](C)O1	·	0%	38%	·	·
Cn1cc([N+](=O)[O-])c(C(=O)Nc2nc(-c3ccc(Cl)cc3)cs2)n1	?	11µM*	·	?	4µM*
CC(C)NC(=O)[C@@H]1C[C@@H](Sc2nc3ccccc3[nH]2)CN1C1Cc2ccccc2C1	·	-25%	?	·	·
CSc1ccc(/C=C/C(=O)Nc2ccccc2)cc1	?	-12%	0%	7.1µM*	-28%
Cc1ccc(NC(=S)N2CCCC(c3nc4ccc(C)cc4[nH]3)C2)c(C)c1 (configuration not stated)	-13%	?	?	?	10µM*
CCc1noc(C)c1C(=O)Nc1ccc(C)c(S(=O)(=O)N2CCCCCC2)c1	-28%	-21%	-8%	?	13µM*
Cc1ccccc1NC(=O)c1ccc(CN2CCc3ccccc3C2)cc1	-7%	?	·	-10%	?
Cc1ccc(/C=N/Nc2nncc(-c3ccccc3)n2)o1	-3%	4%	-15%	-4%[46.1 µM]	?
Cc1ccc(Cn2cc(C(=O)c3ccc(C)cc3)c(=O)c3ccc(C)nc32)cc1	-5%[46.1 µM]	-12%[7.34 µM]	-9%[7.34 µM]	?	·
CC1CCN(C(=O)Nc2ccc3nc(-c4ccco4)c(-c4ccco4)nc3c2)CC1	·	7%	-6%	·	·
O=C(Nc1nc(-c2ccccc2)cs1)c1ccccc1NS(=O)(=O)c1ccc(F)cc1	3.7µM*	?	?	?	?
O=C1[C@H](Cc2ccccc2)NC/C=C\C[C@@H](c2ccco2)N1Cc1ccccc1	·	-14%	-5%	·	·

Screening results from PubChem.
